Pf Dd2 inh: inhibitors of Plasmodium falciparum Dd2 growth. P. falciparum Dd2 growth, SYBR Green, 72 h. Potency, µM (series often up to 28.9 µM), hits mostly inhibitors. 120,000 compounds, 4.3% hits. AID 1347417; active means well fitted inhibition curve with a large enough effect; further: nearly all actives have a fitted effect of over 65% in size
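Infected erythrocytes (Dd2, 0.3% parasitemia, 2.5% hematocrit final) are added to compound in RPMI-1640/Albumax II medium, grown 72 h at 37C in low oxygen, then lysed with saponin/Triton-X containing SYBR Green and read by fluorescence.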
Numbers stand for hits; 0 = inactive; [ ] = dose if it differs, or a comment. The entries come from a sample that favours hits as a whole.

SMILES	Pf Dd2 inh
CCN(CC)CCNCc1ccc(-c2ccccc2)o1	3.16µM
CCC(CO)Nc1ncnc2c1CN(C1CCCNCC1)C(=O)CN2C (stereo unspecified)	0
O=C(Nc1ccc(Cl)cc1Cl)c1ccn2cncc2c1	0
COCCOC1CN(C2CCN(Cc3ccncc3)CC2)C12CCCCC2 (stereo unspecified)	0
Cc1cc(Br)ccc1NC(=O)Cn1nc2c(cc1=O)CCCCC2	0
CN(C)c1nc(-c2ccccc2)nc2c1CCN(C(=O)C1CC1)C2	0
Cc1cccc(NC(=O)CSc2ccc(-c3sc(-c4ccccc4)nc3C)nn2)c1C	0
Oc1cccc(Nc2cnc3ccc(-c4ccc(F)cc4)nn23)c1	0
CCc1cc(=O)n(CC(=O)Nc2ccc(OC)c(OC)c2)c(-c2ccccc2)n1	0
CN1C(=O)C2(CCN(C(=O)CCn3cnnn3)CC2)c2ccccc21	0
O=C(O)C1=NOC2CN([S+](=O)([O-])c3cccc(C(F)(F)F)c3)CC12 (stereo unspecified)	0
CC(=O)N1CC2(CCCN(CC3CCCCC3)C2)Cc2ccccc21 (stereo unspecified)	10µM
CCCS(=O)(=O)N1CCC(N2CCCC(C(=O)N3CCOCC3)C2)CC1 (stereo unspecified)	0
Cc1ccc(-c2nc3ccccn3c2Nc2ccc3c(c2)OCCO3)s1	0
COc1ccc(-c2cnc3[nH]cc(CC(N)=O)c3c2)cc1OC	0.63µM
Cc1ccc(NC(=O)c2c(NC(=O)Cc3ccccc3)sc3c2CCC3)cc1	0
CCN1c2cc(C(=O)Nc3cccc(F)c3)ccc2C(=O)N2CCCCC21 (stereo unspecified)	0
Cc1noc(C)c1[S+](=O)([O-])N1CC2(C1)C(=O)Nc1ccccc12	0
O=C1N2CCCC2CN1C1CCN([S+](=O)([O-])c2cccc(C(F)(F)F)c2)CC1 (stereo unspecified)	0
O=C(NCC1CCN(Cc2cccc(Cl)c2)CC1)Nc1cc(Cl)ccc1Cl	0
COc1ccc(-c2nc(CN3CCN(CCO)CC3)c(C)o2)c2ccccc12	11µM
CN1CC2(CCN(C(=O)C3CC3)CC2)CC1C(=O)N1CCOCC1 (stereo unspecified)	0
CCCNC(=O)c1ccc2c(c1)N(Cc1cccc(C)c1)C(=O)c1ccccc1S2	0
COc1ccc(NC(=O)Cn2c(N3CCC(C)CC3)nc(C)cc2=O)cc1	0
COc1ccccc1CC(=O)NC1CCN(C(=O)c2cc3c(=O)[nH]c(C)cn3n2)CC1	0
SMILES	Pf Dd2 inh
Cc1ccc(C(=O)NC(C(=O)N2CCCC2)C2CCN(C(=O)c3ccccc3F)CC2)cc1 (stereo unspecified)	0
Cc1cc(CN(C)C(=O)C2CCCN(C3CCN(Cc4ccncc4)CC3)C2)n[nH]1 (stereo unspecified)	0
O=C(NCc1ccc(F)cc1)c1ccc(CSc2nc3ccncc3n2Cc2ccc(F)cc2)cc1	11µM
CCOc1ccc(N2CC(c3nc4ccccc4n3CCCCOc3ccc(OC)cc3)CC2=O)cc1 (stereo unspecified)	13µM
CC(=O)N1CCC(NC[C@H]2O[C@H](Cc3cc(COc4ccccc4)on3)CC[C@@H]2O)CC1	0
COc1ccc2c(c1)CCc1c(C(=O)Nc3cnn(Cc4ccc(Cl)cc4Cl)c3)noc1-2	7.9µM
c1cncc(C2=NOC3(CCN(C4CCCCC4)CC3)C2)c1	0
COc1ccc(-c2cnnn2-c2ccc(NC(=O)c3ccc(S(=O)(=O)N(C)C)cc3)cc2)cc1	0
CCc1ccc(CNC(=O)c2nnn3cc(C)[nH]c(=O)c23)cc1	7.9µM
COc1ccc(S(=O)(=O)N2CCC(c3noc(C4CC4)n3)C2)cc1 (stereo unspecified)	0[5.79 µM]
Cc1nc(-c2c3n(c(=O)n(CC(=O)NCc4ccc(Cl)cc4)c2=O)CCCCC3)no1	0
c1cnc(-c2nc(Cn3cc(C4CCOC4)nn3)cs2)nc1 (stereo unspecified)	0
O=C(C1CC1)N1CCCCCCn2c(nnc2-c2ccc(F)cc2)CC1	0
COc1ccc(S(=O)(=O)N2CCCC(Cc3noc(-c4cnccn4)n3)C2)cc1 (stereo unspecified)	0
CC(C)CCN1C[C@H]2[C@H](C1)[S+](=O)([O-])C(C)(C)C(=O)N2Cc1ccc(O)cc1	0
COc1ccc(-c2nnc([C@H]3CCN(S(C)(=O)=O)C3)o2)cc1	0
Cc1ccnn1CCC(=O)Nc1nn(C)c2cccc(N3CCOCC3)c12	0
COc1ccc(C(=O)N2CCN(C(C(=O)O)c3ccc(F)cc3)CC2)cc1 (stereo unspecified)	0
COc1ccccc1NC(=O)CSc1nc(-c2cccc(Cl)c2)nc2c1Cc1c(CO)cnc(C)c1O2	0
CCCc1noc(-c2ccn3c(CNC(=O)c4ccco4)nnc3c2)n1	0
CC1=Nc2cc(C(=O)NC(C)C)ccc2Sc2ccc(C)cc21	11.2µM
O=C(c1ccccc1Cl)N1CCn2c(nn(-c3ccc(F)cc3)c2=O)C1	0
O=c1c2ccccc2n(Cc2c(F)cccc2Cl)c(=O)n1Cc1ccccc1	0
CN(C)c1ccc(-c2nc3cnccn3c2Nc2cccc(C(F)(F)F)c2)cc1	8.91µM
CCc1ccccc1NC(=O)Nc1cc(C(=O)NCc2ccccc2OC)ccc1N1CCCC1	0
SMILES	Pf Dd2 inh
COc1ccc(C(=O)Nc2ccc(-c3nnc4n3CCCC4)cc2)cn1	7.1µM
CC(C)(C)OC(=O)N1CCC(c2c(C(=O)N3CCN(c4ncccn4)CC3)cnn2-c2cccc(F)c2)CC1	0
Cc1cn2nc(C(=O)NCCc3ccccc3)cc2c(N2CCCC2)n1	0
O=C(NC1CCCC1)N1c2ccccc2CC1c1nc(C2CC2)no1 (stereo unspecified)	0[5.79 µM]
O=C(Nc1ccc(C(F)(F)F)cc1)N1CCCC(Cn2c(C3CC3)nc3cccnc32)C1 (stereo unspecified)	0
COc1ccc(N2CCN(C(=O)CCc3c(C)nc4cc(-c5ccc(Cl)cc5)nn4c3C)CC2)cc1	0
O=C(O)[C@]12CCCN[C@@H]1CCN(Cc1cnc(-c3ccccn3)nc1)C2	0
CCn1cc(C(=O)N2CCC3(CC2)CN(Cc2ccccc2)CC3CO)cn1 (stereo unspecified)	0
COc1ccc(-c2noc(COC(=O)C3=CN(C)S(=O)(=O)N=C3C)n2)cc1	0
CC(C)c1noc(CCn2ccnc2-c2cnc[nH]2)n1	0
O=C(NCc1ccc(F)cc1)N1CCCC(Cc2nncn2-c2ccccc2)C1 (stereo unspecified)	0
CC(C)N1CCC(C(=O)N2CCCN(Cc3cccs3)CC2)CC1	0
Cc1cn(CC(=O)NC(c2nnc3n2CCNCC3)C(C)C)c(=O)[nH]c1=O (stereo unspecified)	0
OCC#Cc1ccc(CN2CCC3(CCNCC3)C2)cc1	0
Cc1ccc(-c2cc(C(=O)N3CCC(Cc4nncn4C(C)C)CC3)c3ccccc3n2)cc1C	5.01µM
CCC[C@H]1CN(S(=O)(=O)c2ccc(-c3ccn[nH]3)o2)C[C@@H]1N	0
COC(=O)[C@@H]1Cc2ncn(C(C)C)c2CN1C(=O)c1ccccc1	0

From PubChem
